# PubChem BioAssay AID492997 (Johns Hopkins Ion Channel Center, 2010)
# In all, about 4,900 compounds went through this assay and about 2,000 (41%) were called active.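 How the source made its calls: active means thallium signal drop beyond 5 SD of the untreated control mean, on both duplicate plates; inactive means the rest.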 The set was probably picked from earlier hits. Only a sample is shown.
# Test: nonspecific activity without KCNK9 expression – cell-based, second counter screen, non-induced KCNK9-HEK293, counter-screen for KCNK9 inhibitor project, confirmation (AID 492997);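 on inhibition: plate controls were buffer only IC0 wells for no effect and SID17386958 at its maximal inhibitory level for full effect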
# Details: non-induced KCNK9-HEK293, FluxOR thallium flux, at 10 µM; hits give high values
row,Compound,inhibition
1,O=C1c2ccccc2C2=Nc3ccccc3SC(c3ccccc3F)C12 (stereo not drawn),45.5% (active)
2,COc1cc(Cl)ccc1OCc1cc(C(=O)N2CC[C@@H]3CCCC[C@H]3C2)no1,inactive
3,COc1cc(Cl)c(C)cc1NC(=O)CSc1nnc(-c2ccco2)n1CC(C)C,25.5% (active)
4,O=C(Nc1ccc(Oc2ccccc2)cc1)c1ccco1,39.5% (active)
5,Cc1ccccc1CSCCNC(=O)c1ccc(N(C)S(=O)(=O)c2ccccc2)cc1,inactive
6,C/C(=N\NC(=S)Nc1ccc(C)cc1)c1cc2ccccc2o1,inactive
7,COc1ccc(C(C)=O)cc1COc1ccc(Cl)c(C)c1,37% (active)
8,COc1ccccc1N1CCN(c2ncnc3sc(C)c(-c4ccccc4)c23)CC1,inactive
9,CC(C)C(=O)Nc1cccc(NC(=S)NC(=O)C(c2ccccc2)c2ccccc2)c1,24% (active)
10,O=C(C[C@H]1C(=O)N(c2ccc(F)c(F)c2)C[C@@H]1Cc1ccccc1)Nc1ccccc1,37% (active)
11,COc1ccc(C(CCN(Cc2ccc(OC)c(OC)c2)C(=O)CCl)c2ccccc2)cc1 (stereo not drawn),inactive
12,COc1ccc(CCNC(=O)c2ccccc2OCc2ccccc2)cc1,40% (active)
13,COc1cccc(-c2nn(C)c3sc(C(=O)N4CCN(c5ccccc5)CC4)cc23)c1,inactive
14,O=C(OCC(=O)N(CCc1ccccc1)Cc1ccccc1)c1ccccc1[N+](=O)[O-],inactive
15,COc1cccc2cc(C(C)N(CCCN3CCOCC3)C(=O)Nc3ccc(Cl)cc3)oc12 (stereo not drawn),28.5% (active)
16,CC(C)CC(COCc1ccc(Cl)cc1)N1CCN(C(=O)c2ccc(C(F)(F)F)cc2)CCC1=O (stereo not drawn),29.5% (active)
17,CN(CCC(=O)Nc1cc(S(=O)(=O)N(C)C)ccc1Cl)CC(=O)Nc1ccc(F)cc1,42% (active)
18,COc1cccc2sc(NNC(=O)c3nc4ccccc4s3)nc12,inactive
19,COc1cccc(-c2cc3nc4c(c(N5CCC6(CC5)OCCO6)n3n2)CCCC4)c1,27% (active)
20,COc1cc(C(CCN2CCN(c3ccccc3)CC2)c2c(OC)cc(OC)c3ccc(=O)oc23)cc(OC)c1OC (stereo not drawn),inactive
21,Cc1ccc(N2CCN(S(=O)(=O)c3ccc(F)cc3)CC2)c(C)c1,inactive
22,O=C1N=C2SCCN2/C1=C\c1c(Cl)cccc1Cl,inactive
23,O=C(Nc1ccc(S(=O)(=O)N2CCCCC2)cc1)C1CCN(C(=O)c2ccc(F)cc2)CC1,inactive
24,COC(=O)c1cc(NC2c3ccccc3C(=O)N2c2ccc(Cl)cn2)cc(C(=O)OC)c1 (stereo not drawn),28.5% (active)
25,CC(C)(C)SCCSC1=CC(=O)CC(c2ccccc2)C1 (stereo not drawn),inactive

row,Compound,inhibition
1,N#Cc1nc(Cc2cccc3ccccc23)oc1NCc1ccc2c(c1)OCO2,53.5% (active)
2,COc1cccc(NC(=S)N(CCc2c(C)[nH]c3ccccc23)Cc2ccco2)c1,30% (active)
3,O=C(NCCc1ccccc1)c1ccc2c(c1)N(Cc1ccccc1)CCS2,29% (active)
4,Cc1cc2ccccn2c1C(=O)c1cccc(S(=O)(=O)N2CCOCC2)c1,inactive
5,COC(=O)Cn1cnc2scc(-c3ccc(C)c(C)c3)c2c1=O,inactive
6,COc1ccccc1C(c1nnnn1C(C)(C)C)N1CCN(Cc2ccccc2)CC1 (stereo not drawn),37.5% (active)
7,COc1ccc(C2CC(c3cccs3)=NN2c2ccccc2)cc1 (stereo not drawn),34% (active)
8,O=C1/C(=C/c2ccc3c(c2)OCO3)CCC/C1=C\c1ccc2c(c1)OCO2,inactive
9,COC(=O)C1=C(Nc2ccc(C)cc2)C=C(C)C(C(=O)OC)C1c1ccc(F)cc1 (stereo not drawn),37.5% (active)
10,Cc1ccc(SCC(=O)c2cc(C)c(OC(=S)N(C)C)c(C)c2)cc1,34% (active)
11,Cc1cc(C)cc(OCC(=O)Nc2cc(NC(=O)COc3cc(C)cc(C)c3)cc(C(=O)O)c2)c1,inactive
12,CCOc1ccccc1NC(=O)C12CC3CC(C1)CC(c1ccc(C)cc1)(C3)C2,inactive
13,Cc1nn(CC(=O)Nc2nc3ccccc3s2)c(C)c1[N+](=O)[O-],33.5% (active)
14,Cc1ccc(NC2CCCN(C(=O)CCC3(C)CC3)C2)cc1C (stereo not drawn),inactive
15,Cc1ccc(NC(=O)c2cc([N+](=O)[O-])ccc2Cl)c(O)c1,32% (active)
16,Cc1cc(OC(C)C(=O)Nc2ccc(S(=O)(=O)Nc3onc(C)c3C)cc2)cc(C)c1Cl (stereo not drawn),inactive
17,COc1ccc(-c2nc(CCNC(=O)c3ccc(Br)o3)cs2)cc1,inactive
18,CCN(CC)C(=O)CC1(c2ccccc2OC)CCOC(C(C)C)C1 (stereo not drawn),38% (active)
19,Cc1cccc(NC(=O)N(Cc2cc3cc(C)cc(C)c3[nH]c2=O)CC2COCCO2)c1 (stereo not drawn),inactive
20,COc1ccccc1NC(=O)CSc1nc2sc(C)c(C)c2c(=O)n1Cc1ccco1,38.5% (active)
21,CCCCCC(O)c1cccc(OCc2ccc3ccccc3n2)c1 (stereo not drawn),38.5% (active)
22,Cc1cc(Cl)ccc1C(=O)C1CCCN(C(=O)CCN2CCCO2)C1 (stereo not drawn),inactive
23,COc1ccccc1/C=C/C=N/n1c(-c2ccc(Cl)cc2Cl)n[nH]c1=S,inactive
24,CCCN1C(=O)C(Cc2nc3ccccc3c(=O)n2-c2ccccc2)c2cc(C)ccc21 (stereo not drawn),37.5% (active)
25,O=C(CSCc1ccc(Br)cc1)Nc1ccc(S(=O)(=O)N2CCCCCC2)cc1,inactive

row,Compound,inhibition
1,Cc1cccc(N2CCN(C(=O)c3cccc(S(=O)(=O)N4CCc5ccccc5C4)c3)CC2C)c1 (stereo not drawn),inactive
2,CCOC(=O)C(C)Sc1nc2ccccc2c(=O)n1CC1CCCCC1 (stereo not drawn),31.5% (active)
3,CCCCN(Cc1ccccc1)C(=O)C1CCN(Cc2sccc2C)CC1,inactive
4,C[C@@]12C(=O)N(c3cccc(Br)c3)C(=O)N1[C@H](c1ccc(Cl)cc1)[C@@H]1C(=O)N(C3CCCCC3)C(=O)[C@@H]12,inactive
5,COc1cccc(COc2ccc(N(C)S(=O)(=O)c3ccccc3)cc2)c1,49.5% (active)
6,COc1ccc(C2Nc3ccccc3C(=O)N2Cc2ccccc2)cc1Cn1nnc2ccccc21 (stereo not drawn),39% (active)
7,O=S(=O)(c1ccc(F)cc1)N1CCN(Cc2ccccc2C(F)(F)F)CC1,inactive
8,Cc1cc(C)cc(NC(=O)CSCc2cnn(-c3ccccc3)c2-n2cccc2)c1,inactive
9,Cc1cccc(C(=O)Nc2ccccc2N2CCN(c3ccc(F)cc3)CC2)c1,29.5% (active)
10,O=C(NCCCc1ccccc1)c1cc(COc2c(F)cccc2F)on1,inactive
11,C=CCN(N=Nc1cccc([N+](=O)[O-])c1)c1cccc([N+](=O)[O-])c1,39% (active)
12,CCN(C(=O)COc1ccc(C(=O)c2ccccc2)cc1)c1ccccc1,29% (active)
13,COc1cc(NC(=S)NCCSc2ccc(C)cc2)cc(OC)c1,24% (active)
14,COc1ccc(-c2n[nH]c3c2CN(C(=O)c2ccc(F)cc2)CC3)cc1,inactive
15,O=C(COC(=O)c1c2c(nc3ccccc13)CCCC2)c1ccc(Br)s1,22.5% (active)
16,CCc1ccccc1NC(=O)/C(=C/c1ccccc1)c1ccccc1,51.5% (active)
17,CCC(C)(C)n1nnnc1C(c1cccs1)N1CCN(c2nc3ccccc3s2)CC1 (stereo not drawn),34.5% (active)
18,COc1ccc([N+](=O)[O-])cc1-c1nc2ccccc2nc1-c1ccccc1,37% (active)
19,COc1ccc(C(=O)C2CCCN(C(=O)c3ccc(OC)o3)C2)c(C)c1 (stereo not drawn),inactive
20,O=[N+]([O-])/C=C/c1ccc2c(ccn2Cc2ccccc2)c1,44.5% (active)
21,O=C(NCc1ccccc1)C1=C[C@@H](C2CCCCC2)C[C@@H](OCc2ccc(CO)cc2)O1,inactive
22,CCOC(=O)C1(CCOc2ccccc2)CCN(Cc2cc(OC)c(O)cc2Cl)CC1,inactive
23,CC(C)N(C(=O)CSc1nc(COc2ccccc2)nc2ccccc12)C(C)C,29.5% (active)
24,CCOC(=O)CSc1nc2c(sc(=S)n2CCc2ccccc2)c(=O)n1Cc1ccco1,35.5% (active)
25,COc1ccc(C(=O)NN2C(=O)C3C(c4ccccc4)C=CC(c4ccccc4)C3C2=O)cc1 (stereo not drawn),inactive

row,Compound,inhibition
1,COC(C(=O)Nc1ccc(S(=O)(=O)Nc2ccc(C)c(C)c2)cc1)c1ccccc1 (stereo not drawn),inactive
2,CN(CCOc1ccccc1)C(=O)c1cc(COc2c(F)cccc2F)on1,inactive
3,CCOc1ccc(C(C)C)cc1S(=O)(=O)n1nc(C)cc1C,39.5% (active)
4,CCOc1cccc(OCCCOc2cccc3cccnc23)c1,inactive
5,CCCCCCCCCCOC(=O)Cn1c(COc2ccc(C)cc2)[n+](C)c2ccccc21,inactive
6,CCCCNC(=S)N/N=C1\CCCCc2ccccc21,inactive
7,Cc1ccc(OS(=O)(=O)c2ccc(-c3csc(C)n3)s2)c(C)c1,inactive
8,Cc1ccc(C2=Nc3c(ccc4ccccc34)C(c3ccncc3)=NN2)cc1,inactive
9,Clc1cccc(-c2nc3nc4ccccc4nc3n2Cc2ccco2)c1,inactive
10,COc1ccc(-c2noc(CSc3ccc(C)cc3)n2)cc1,inactive
11,CN(c1ccccc1)S(=O)(=O)c1cccc(NC(=O)Cc2c(F)cccc2Cl)c1,23.5% (active)
12,Cn1nc(-c2ccccc2)c(CSc2cccc(Cl)c2)c1Cl,38% (active)
13,CC1CCN(C(=O)c2ccc(CSc3ccc(Cl)cc3)cc2)CC1,36% (active)
14,CN(C)S(=O)(=O)N1CCC(Oc2cccc(C(=O)NCCCC3CCCC3)c2)CC1,inactive
15,CCOc1ccc2[nH]c(=O)c(CN(Cc3nnnn3CCc3ccccc3)CC3CCCO3)cc2c1 (stereo not drawn),inactive
16,COc1ccc(OC)c(C(=O)c2coc3ccc(OC)cc23)c1,27% (active)
17,O=C(CSCc1ccc(Cl)cc1)N1CCN(Cc2ccc3c(c2)OCO3)CC1,inactive
18,CCOC(=O)N/N=C/c1cn(Cc2ccccc2Cl)c2ccccc12,25.5% (active)
19,COc1cc(Cl)c(S(=O)(=O)N2CCN(Cc3ccc4c(c3)OCO4)CC2)cc1Cl,inactive
20,COc1cccc(OC)c1C(=O)Nc1sc2c(c1C(N)=O)CCCC2,inactive
21,COc1ccc2c(c1)C(c1cccs1)=NNC(c1cccnc1)=N2,24.5% (active)
22,Cc1ccccc1N1CCN(Cc2nc(Cc3ccccc3F)no2)CC1,inactive
23,Cc1ccc(CN2CCN(/N=C/c3ccco3)CC2)c(C)c1,inactive
